Experimental data published in the supplement of paper PMC7261846.
Counter-ions that a name gives are not always drawn. ± gives the uncertainty stated by the source.

System: Candida albicans SNY425 biofilm
Assay: biofilm OD600 with compound plus antifungal (OD600 (absorbance)); higher = more biofilm remaining
[1] = assay detail: disruption of 24-h mature biofilm (compound + antifungal for a second 24 h)
[2] = assay detail: sustained inhibition (compound + antifungal during 90-min adherence and 24-h growth)

SMILES | biofilm OD600 [1] | biofilm OD600 [2]
CC(C)C[C@H](NP(=O)(O)O[C@@H]1O[C@@H](C)[C@H](O)[C@@H](O)[C@H]1O)C(=O)N[C@@H](Cc1c[nH]c2ccccc12)C(=O)O [Phosphoramidon] + OC(Cn1cncn1)(Cn1cncn1)c1ccc(F)cc1F [fluconazole] (first compound 12.5 µM) | 0.255 ± 0.0097 | 0.156 ± 0.0037
O=C[C@@H]1CCCN1C(=O)[C@@H]1CCCN1C(=O)OCc1ccccc1 [Z-Prolyl-prolinal] + C[C@@H]1[C@H](O)[C@@H](C)/C=C/C=C/C=C/C=C/C=C/C=C/C=C/[C@H](O[C@@H]2O[C@H](C)[C@@H](O)[C@H](N)[C@@H]2O)C[C@@H]2O[C@](O)(C[C@@H](O)C[C@@H](O)[C@H](O)CC[C@@H](O)C[C@@H](O)CC(=O)O[C@H]1C)C[C@H](O)[C@H]2C(=O)O [amphotericin B] (first compound 12.5 µM) | 0.262 ± 0.013 | 0.156 ± 0.0083
CC(C)(C)NC(=O)[C@@H]1C[C@@H]2CCCC[C@@H]2CN1C[C@@H](O)[C@H](Cc1ccccc1)NC(=O)[C@H](CC(N)=O)NC(=O)c1ccc2ccccc2n1 [saquinavir] + CC[C@H](C)C[C@H](C)CCCCCCCCC(=O)N[C@H]1C[C@@H](O)[C@@H](NCCN)NC(=O)[C@@H]2[C@@H](O)CCN2C(=O)[C@H]([C@H](O)CCN)NC(=O)[C@H]([C@H](O)[C@@H](O)c2ccc(O)cc2)NC(=O)[C@@H]2C[C@@H](O)CN2C(=O)[C@H]([C@@H](C)O)NC1=O [caspofungin] (first compound 12.5 µM) | 0.148 ± 0.0056 | 0.042 ± 0.0016
N=C(N)Nc1ccc(C(=O)Oc2ccc3cc(C(=N)N)ccc3c2)cc1 [Nafamostat mesylate] + OC(Cn1cncn1)(Cn1cncn1)c1ccc(F)cc1F [fluconazole] (first compound 12.5 µM) | 0.262 ± 0.011 | 0.104 ± 0.0089
CC(C)C[C@H](NC(=O)[C@H]1O[C@@H]1C(=O)O)C(=O)NCCCCN=C(N)N + C[C@@H]1[C@H](O)[C@@H](C)/C=C/C=C/C=C/C=C/C=C/C=C/C=C/[C@H](O[C@@H]2O[C@H](C)[C@@H](O)[C@H](N)[C@@H]2O)C[C@@H]2O[C@](O)(C[C@@H](O)C[C@@H](O)[C@H](O)CC[C@@H](O)C[C@@H](O)CC(=O)O[C@H]1C)C[C@H](O)[C@H]2C(=O)O [amphotericin B] (first compound 12.5 µM) | 0.266 ± 0.0082 | 0.209 ± 0.0073
CC(C)C[C@H](NC(=O)[C@H]1O[C@@H]1C(=O)O)C(=O)NCCCCN=C(N)N + OC(Cn1cncn1)(Cn1cncn1)c1ccc(F)cc1F [fluconazole] (first compound 12.5 µM) | 0.255 ± 0.012 | 0.149 ± 0.0057
CCCC[C@@H](C=O)NC(=O)[C@H](CC(C)C)NC(=O)OCc1ccccc1 [Calpeptin] + OC(Cn1cncn1)(Cn1cncn1)c1ccc(F)cc1F [fluconazole] (first compound 12.5 µM) | 0.26 ± 0.0076 | 0.162 ± 0.01
C[C@]1(Cn2ccnn2)[C@H](C(=O)O)N2C(=O)C[C@H]2S1(=O)=O [Tazobactam] + C[C@@H]1[C@H](O)[C@@H](C)/C=C/C=C/C=C/C=C/C=C/C=C/C=C/[C@H](O[C@@H]2O[C@H](C)[C@@H](O)[C@H](N)[C@@H]2O)C[C@@H]2O[C@](O)(C[C@@H](O)C[C@@H](O)[C@H](O)CC[C@@H](O)C[C@@H](O)CC(=O)O[C@H]1C)C[C@H](O)[C@H]2C(=O)O [amphotericin B] (first compound 12.5 µM) | 0.308 ± 0.008 | 0.193 ± 0.0071
CC(C)CCNC(=O)[C@H](CC(C)C)NC(=O)[C@H]1O[C@@H]1C(=O)O + CC[C@H](C)C[C@H](C)CCCCCCCCC(=O)N[C@H]1C[C@@H](O)[C@@H](NCCN)NC(=O)[C@@H]2[C@@H](O)CCN2C(=O)[C@H]([C@H](O)CCN)NC(=O)[C@H]([C@H](O)[C@@H](O)c2ccc(O)cc2)NC(=O)[C@@H]2C[C@@H](O)CN2C(=O)[C@H]([C@@H](C)O)NC1=O [caspofungin] (first compound 12.5 µM) | 0.268 ± 0.0056 | 0.17 ± 0.01
COC(=O)N[C@H](C(=O)N[C@@H](Cc1ccccc1)[C@@H](O)CN(Cc1ccc(-c2ccccn2)cc1)NC(=O)[C@@H](NC(=O)OC)C(C)(C)C)C(C)(C)C [atazanavir] + C[C@@H]1[C@H](O)[C@@H](C)/C=C/C=C/C=C/C=C/C=C/C=C/C=C/[C@H](O[C@@H]2O[C@H](C)[C@@H](O)[C@H](N)[C@@H]2O)C[C@@H]2O[C@](O)(C[C@@H](O)C[C@@H](O)[C@H](O)CC[C@@H](O)C[C@@H](O)CC(=O)O[C@H]1C)C[C@H](O)[C@H]2C(=O)O [amphotericin B] (first compound 12.5 µM) | 0.286 ± 0.013 | 0.213 ± 0.0068
O=C[C@@H]1CCCN1C(=O)[C@@H]1CCCN1C(=O)OCc1ccccc1 [Z-Prolyl-prolinal] + OC(Cn1cncn1)(Cn1cncn1)c1ccc(F)cc1F [fluconazole] (first compound 12.5 µM) | 0.247 ± 0.013 | 0.0978 ± 0.0091
CC(C)CCNC(=O)[C@H](CC(C)C)NC(=O)[C@H]1O[C@@H]1C(=O)O + OC(Cn1cncn1)(Cn1cncn1)c1ccc(F)cc1F [fluconazole] (first compound 12.5 µM) | 0.25 ± 0.0093 | 0.143 ± 0.008
CCN1C(=O)C=CC1=O [N-Ethylmaleimide] + C[C@@H]1[C@H](O)[C@@H](C)/C=C/C=C/C=C/C=C/C=C/C=C/C=C/[C@H](O[C@@H]2O[C@H](C)[C@@H](O)[C@H](N)[C@@H]2O)C[C@@H]2O[C@](O)(C[C@@H](O)C[C@@H](O)[C@H](O)CC[C@@H](O)C[C@@H](O)CC(=O)O[C@H]1C)C[C@H](O)[C@H]2C(=O)O [amphotericin B] (first compound 4 µM) | 0.304 ± 0.0086 | 0.189 ± 0.0049
CCC(C)[C@H](NS(=O)(=O)c1cccc2ccccc12)C(=O)N[C@H](C=O)Cc1c[nH]c2ccccc12 (stereo not given in full) + C[C@@H]1[C@H](O)[C@@H](C)/C=C/C=C/C=C/C=C/C=C/C=C/C=C/[C@H](O[C@@H]2O[C@H](C)[C@@H](O)[C@H](N)[C@@H]2O)C[C@@H]2O[C@](O)(C[C@@H](O)C[C@@H](O)[C@H](O)CC[C@@H](O)C[C@@H](O)CC(=O)O[C@H]1C)C[C@H](O)[C@H]2C(=O)O [amphotericin B] (first compound 12.5 µM) | 0.27 ± 0.0099 | 0.188 ± 0.0088
COC(=O)N[C@H](C(=O)N[C@@H](Cc1ccccc1)[C@@H](O)CN(Cc1ccc(-c2ccccn2)cc1)NC(=O)[C@@H](NC(=O)OC)C(C)(C)C)C(C)(C)C [atazanavir] + CC[C@H](C)C[C@H](C)CCCCCCCCC(=O)N[C@H]1C[C@@H](O)[C@@H](NCCN)NC(=O)[C@@H]2[C@@H](O)CCN2C(=O)[C@H]([C@H](O)CCN)NC(=O)[C@H]([C@H](O)[C@@H](O)c2ccc(O)cc2)NC(=O)[C@@H]2C[C@@H](O)CN2C(=O)[C@H]([C@@H](C)O)NC1=O [caspofungin] (first compound 12.5 µM) | 0.203 ± 0.0059 | 0.201 ± 0.013
CC(C)C[C@H](NC(=O)[C@@H](O)[C@H](N)Cc1ccccc1)C(=O)O [Bestatin·HCl] + OC(Cn1cncn1)(Cn1cncn1)c1ccc(F)cc1F [fluconazole] (first compound 12.5 µM) | 0.284 ± 0.013 | 0.163 ± 0.011
CCCC[C@@H](C=O)NC(=O)[C@H](CC(C)C)NC(=O)OCc1ccccc1 [Calpeptin] + C[C@@H]1[C@H](O)[C@@H](C)/C=C/C=C/C=C/C=C/C=C/C=C/C=C/[C@H](O[C@@H]2O[C@H](C)[C@@H](O)[C@H](N)[C@@H]2O)C[C@@H]2O[C@](O)(C[C@@H](O)C[C@@H](O)[C@H](O)CC[C@@H](O)C[C@@H](O)CC(=O)O[C@H]1C)C[C@H](O)[C@H]2C(=O)O [amphotericin B] (first compound 12.5 µM) | 0.266 ± 0.0066 | 0.189 ± 0.01
CC(C)C[C@@H](C=O)NC(=O)[C@H](CC(C)C)NC(=O)[C@H](CC(C)C)NC(=O)OCc1ccccc1 + C[C@@H]1[C@H](O)[C@@H](C)/C=C/C=C/C=C/C=C/C=C/C=C/C=C/[C@H](O[C@@H]2O[C@H](C)[C@@H](O)[C@H](N)[C@@H]2O)C[C@@H]2O[C@](O)(C[C@@H](O)C[C@@H](O)[C@H](O)CC[C@@H](O)C[C@@H](O)CC(=O)O[C@H]1C)C[C@H](O)[C@H]2C(=O)O [amphotericin B] (first compound 12.5 µM) | 0.29 ± 0.0045 | 0.209 ± 0.017
CC(C)C[C@H](NC(=O)N[C@H](C(=O)N[C@@H](CCC(N)=O)C(=O)N[C@@H](C)C=O)[C@@H]1CCNC(=N)N1)C(=O)O [Elastatinal] + C[C@@H]1[C@H](O)[C@@H](C)/C=C/C=C/C=C/C=C/C=C/C=C/C=C/[C@H](O[C@@H]2O[C@H](C)[C@@H](O)[C@H](N)[C@@H]2O)C[C@@H]2O[C@](O)(C[C@@H](O)C[C@@H](O)[C@H](O)CC[C@@H](O)C[C@@H](O)CC(=O)O[C@H]1C)C[C@H](O)[C@H]2C(=O)O [amphotericin B] (first compound 12.5 µM) | 0.273 ± 0.0073 | 0.21 ± 0.0065
CC(C)C[C@@H](C=O)NC(=O)[C@H](CC(C)C)NC(=O)[C@H](CC(C)C)NC(=O)OCc1ccccc1 + CC[C@H](C)C[C@H](C)CCCCCCCCC(=O)N[C@H]1C[C@@H](O)[C@@H](NCCN)NC(=O)[C@@H]2[C@@H](O)CCN2C(=O)[C@H]([C@H](O)CCN)NC(=O)[C@H]([C@H](O)[C@@H](O)c2ccc(O)cc2)NC(=O)[C@@H]2C[C@@H](O)CN2C(=O)[C@H]([C@@H](C)O)NC1=O [caspofungin] (first compound 12.5 µM) | 0.281 ± 0.0049 | 0.193 ± 0.0098
